In PubChem BioAssay AID1159580 (chemical genetic matrix, 2015):
In all, about 5,500 compounds went through this assay and about 2,000 (36%) were called active. Not shown: some 18% with an inconclusive outcome. Rule as the data show it: active = normalized growth mostly below about 0.91 (no sharp cut-off); inconclusive = no clear call, values can overlap the other calls; inactive = mostly above about 0.92. The list shows a part of the results.

Assay: chemical genetic growth profiling, strain panel (AID 1159580);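 also: tested at 20 µM; growth read once vehicle control cultures reached saturation at 30 °C; 1 = growth at the plate median or of vehicle wells; lower values mean less growth of the strain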
Conditions: growth OD

Measured: normalized growth

N#CC1COc2ccccc2O1 (centres undefined)
inactive: S. cerevisiae deletion strains, locus YAL013W, strain DEP1, stronger effect = lower value 1.01 | S. cerevisiae deletion strains, locus YBR229C, strain ROT2, stronger effect = lower value 0.993 | S. cerevisiae deletion strains, locus YDL101C, strain DUN1, stronger effect = lower value 1.01 | S. cerevisiae deletion strains, locus YDR150W, strain NUM1, stronger effect = lower value 1.03 | S. cerevisiae deletion strains, locus YEL061C, strain CIN8, stronger effect = lower value 1.01 | S. cerevisiae deletion strains, locus YGR078C, strain PAC10, stronger effect = lower value 0.999 | S. cerevisiae deletion strains, locus YGR229C, strain SMI1, stronger effect = lower value 0.999 | S. cerevisiae deletion strains, locus YHR030C, strain SLT2, stronger effect = lower value 1.03 | S. cerevisiae deletion strains, locus YHR087W, strain rtc3, stronger effect = lower value 0.989 | S. cerevisiae deletion strains, locus YJR043C, strain POL32, stronger effect = lower value 1.03 | S. cerevisiae deletion strains, locus YJR075W, strain HOC1, stronger effect = lower value 0.973 | S. cerevisiae deletion strains, locus YKL190W, strain CNB1, stronger effect = lower value 1.02 | S. cerevisiae deletion strains, locus YLR039C, strain RIC1, stronger effect = lower value 1 | S. cerevisiae deletion strains, locus YLR058C, strain SHM2 (second series), stronger effect = lower value 0.994 | S. cerevisiae deletion strains, locus YLR085C, strain ARP6, stronger effect = lower value 1.01 | S. cerevisiae deletion strains, locus YLR262C, strain YPT6, stronger effect = lower value 0.997 | S. cerevisiae deletion strains, locus YML094W, strain GIM5, stronger effect = lower value 1.01 | S. cerevisiae deletion strains, locus YMR219W, strain ESC1, stronger effect = lower value 0.999 | S. cerevisiae deletion strains, locus YMR263W, strain SAP30, stronger effect = lower value 1.03 | S. cerevisiae deletion strains, locus YMR307W, strain GAS1, stronger effect = lower value 1.1 | S. cerevisiae deletion strains, locus YNL153C, strain GIM3, stronger effect = lower value 0.996 | S. cerevisiae deletion strains, locus YNL298W, strain CLA4 (second series), stronger effect = lower value 1.04 | S. cerevisiae deletion strains, locus YNL322C, strain KRE1, stronger effect = lower value 0.984 | S. cerevisiae deletion strains, locus YNR030W, strain Alg12, stronger effect = lower value 1.01 | S. cerevisiae deletion strains, locus YPL055C, strain LGE1, stronger effect = lower value 1.13 | S. cerevisiae deletion strains, locus YPL241C, strain CIN2, stronger effect = lower value 0.998 | S. cerevisiae deletion strains, locus YPR135W, strain CTF4, stronger effect = lower value 1.04 | S. cerevisiae strains, strain wild type, stronger effect = lower value 1.01

S=c1ccss1
inactive: S. cerevisiae deletion strains, locus YAL030W, strain snc1, stronger effect = lower value 0.997 | S. cerevisiae deletion strains, locus YBL061C, strain skt5, stronger effect = lower value 0.989 | S. cerevisiae deletion strains, locus YBR009C, strain hhf1, stronger effect = lower value 0.915 | S. cerevisiae deletion strains, locus YBR023C, strain chs3, stronger effect = lower value 0.972 | S. cerevisiae deletion strains, locus YBR171W, strain sec66, stronger effect = lower value 0.994 | S. cerevisiae deletion strains, locus YBR279W, strain paf1, stronger effect = lower value 0.948 | S. cerevisiae deletion strains, locus YCL011C, strain gbp2, stronger effect = lower value 0.916 | S. cerevisiae deletion strains, locus YCL016C, strain dcc1, stronger effect = lower value 0.977 | S. cerevisiae deletion strains, locus YCL069W, strain vba3, stronger effect = lower value 1 | S. cerevisiae deletion strains, locus YCR088W, strain abp1, stronger effect = lower value 1 | S. cerevisiae deletion strains, locus YDL005C, strain med2, stronger effect = lower value 0.987 | S. cerevisiae deletion strains, locus YDL040C, strain nat1, stronger effect = lower value 0.985 | S. cerevisiae deletion strains, locus YDR001C, strain nth1, stronger effect = lower value 1 | S. cerevisiae deletion strains, locus YDR159W, strain sac3, stronger effect = lower value 1.06 | S. cerevisiae deletion strains, locus YDR195W, strain ref2 1.1 | S. cerevisiae deletion strains, locus YDR297W, strain sur2, stronger effect = lower value 0.993 | S. cerevisiae deletion strains, locus YDR334W, strain swr1, stronger effect = lower value 0.931 | S. cerevisiae deletion strains, locus YDR335W, strain msn5, stronger effect = lower value 0.992 | S. cerevisiae deletion strains, locus YDR392W, strain spt3, stronger effect = lower value 1.02 | S. cerevisiae deletion strains, locus YEL003W, strain gim4, stronger effect = lower value 1.01 | S. cerevisiae deletion strains, locus YEL037C, strain rad23, stronger effect = lower value 0.984 | S. cerevisiae deletion strains, locus YEL061C, strain CIN8 (second series), stronger effect = lower value 1.01 | S. cerevisiae deletion strains, locus YER015W, strain faa2, stronger effect = lower value 0.984 | S. cerevisiae deletion strains, locus YER016W, strain bim1, stronger effect = lower value 0.984 | S. cerevisiae deletion strains, locus YER111C, strain swi4, stronger effect = lower value 1.01 | S. cerevisiae deletion strains, locus YER155C, strain BEM2 (second series), stronger effect = lower value 0.979 | S. cerevisiae deletion strains, locus YGL167C, strain pmr1, stronger effect = lower value 1 | S. cerevisiae deletion strains, locus YGL173C, strain kem1, stronger effect = lower value 0.926 | S. cerevisiae deletion strains, locus YGL227W, strain vid30, stronger effect = lower value 1.01 | S. cerevisiae deletion strains, locus YGL240W, strain doc1, stronger effect = lower value 0.96 | S. cerevisiae deletion strains, locus YHR027C, strain rpn1, stronger effect = lower value 0.943 | S. cerevisiae deletion strains, locus YHR142W, strain chs7, stronger effect = lower value 0.94 | S. cerevisiae deletion strains, locus YJL092W, strain hpr5, stronger effect = lower value 0.991 | S. cerevisiae deletion strains, locus YJL095W, strain BCK1 (second series), stronger effect = lower value 0.99 | S. cerevisiae deletion strains, locus YJL115W, strain asf1, stronger effect = lower value 0.994 | S. cerevisiae deletion strains, locus YJL129C, strain trk1, stronger effect = lower value 0.927 | S. cerevisiae deletion strains, locus YJL154C, strain vps35, stronger effect = lower value 0.997 | S. cerevisiae deletion strains, locus YJL164C, strain tpk1, stronger effect = lower value 0.956 | S. cerevisiae deletion strains, locus YJL166W, strain qcr8, stronger effect = lower value 0.914 | S. cerevisiae deletion strains, locus YJL187C, strain SWE1, stronger effect = lower value 0.965 | S. cerevisiae deletion strains, locus YKL160W, strain elf1, stronger effect = lower value 0.947 | S. cerevisiae deletion strains, locus YKR026C, strain gcn3, stronger effect = lower value 0.993 | S. cerevisiae deletion strains, locus YKR091W, strain srl3, stronger effect = lower value 0.992 | S. cerevisiae deletion strains, locus YLL001W, strain dnm1, stronger effect = lower value 0.939 | S. cerevisiae deletion strains, locus YLL026W, stronger effect = lower value 0.967 | S. cerevisiae deletion strains, locus YLL041C, strain sdh2, stronger effect = lower value 1 | S. cerevisiae deletion strains, locus YLR027C, strain aat2, stronger effect = lower value 0.943 | S. cerevisiae deletion strains, locus YLR221C, strain rsa3, stronger effect = lower value 0.924 | S. cerevisiae deletion strains, locus YLR258W, strain gsy2, stronger effect = lower value 0.965 | S. cerevisiae deletion strains, locus YLR262C, strain YPT6 (second series), stronger effect = lower value 0.866 | S. cerevisiae deletion strains, locus YLR320W, strain mms22, stronger effect = lower value 0.939 | S. cerevisiae deletion strains, locus YLR342W, strain FKS1, stronger effect = lower value 0.973 | S. cerevisiae deletion strains, locus YLR370C, strain arc18, stronger effect = lower value 0.929 | S. cerevisiae deletion strains, locus YLR384C, strain iki3, stronger effect = lower value 0.996 | S. cerevisiae deletion strains, locus YML120C, strain ndi1, stronger effect = lower value 1.02 | S. cerevisiae deletion strains, locus YMR058W, strain fet3, stronger effect = lower value 0.962 | S. cerevisiae deletion strains, locus YMR125W, strain sto1, stronger effect = lower value 1.04 | S. cerevisiae deletion strains, locus YMR129W, stronger effect = lower value 0.984 | S. cerevisiae deletion strains, locus YMR205C, strain PFK2, stronger effect = lower value 0.935 | S. cerevisiae deletion strains, locus YMR231W, strain pep5, stronger effect = lower value 0.995 | S. cerevisiae deletion strains, locus YNL071W, strain lat1, stronger effect = lower value 0.922 | S. cerevisiae deletion strains, locus YNL209W, strain ssb2, stronger effect = lower value 0.981 | S. cerevisiae deletion strains, locus YNL248C, strain rpa49, stronger effect = lower value 1.01 | S. cerevisiae deletion strains, locus YNL322C, strain KRE1 (second series), stronger effect = lower value 0.99 | S. cerevisiae deletion strains, locus YNR049C, strain mso1, stronger effect = lower value 1 | S. cerevisiae deletion strains, locus YOR001W, strain rrp6, stronger effect = lower value 0.98 | S. cerevisiae deletion strains, locus YOR080W, strain dia2, stronger effect = lower value 1 | S. cerevisiae deletion strains, locus YOR265W, strain rbl2, stronger effect = lower value 0.992 | S. cerevisiae deletion strains, locus YOR290C, strain snf2, stronger effect = lower value 0.866 | S. cerevisiae deletion strains, locus YPL106C, strain sse1, stronger effect = lower value 0.958 | S. cerevisiae deletion strains, locus YPL240C, strain hsp82, stronger effect = lower value 0.986
active: S. cerevisiae deletion strains, locus YAL021C, strain ccr4, stronger effect = lower value 0.679 | S. cerevisiae deletion strains, locus YAL026C, strain drs2, stronger effect = lower value 0.779 | S. cerevisiae deletion strains, locus YBR231C, strain swc5, stronger effect = lower value 0.895 | S. cerevisiae deletion strains, locus YDR069C, strain doa4, stronger effect = lower value 0.835 | S. cerevisiae deletion strains, locus YDR137W, strain rgp1, stronger effect = lower value 0.805 | S. cerevisiae deletion strains, locus YFR010W, strain ubp6, stronger effect = lower value 0.839 | S. cerevisiae deletion strains, locus YGL253W, strain hxk2, stronger effect = lower value 0.818 | S. cerevisiae deletion strains, locus YHR013C, strain ard1, stronger effect = lower value 0.77 | S. cerevisiae deletion strains, locus YLR357W, strain rsc2, stronger effect = lower value 0.807 | S. cerevisiae deletion strains, locus YOR070C, strain gyp1, stronger effect = lower value 0.911 | S. cerevisiae deletion strains, locus YOR083W, strain WHI5, stronger effect = lower value 0.857 | S. cerevisiae deletion strains, locus YOR106W, strain vam3, stronger effect = lower value 0.646 | S. cerevisiae deletion strains, locus YOR270C, strain vph1, stronger effect = lower value 0.423 | S. cerevisiae deletion strains, locus YPL051W, strain arl3, stronger effect = lower value 0.904 | S. cerevisiae deletion strains, locus YPL078C, strain atp4, stronger effect = lower value 0.872
